Laboratory results reported in PubChem BioAssay (NCATS).
Records with an inconclusive call do not appear. Calls of active or inactive are those of the source. Calls come from the whole dose curve; as a rule, active = well fitted cell-killing curve with a large enough effect; inconclusive = small, poorly fitted or top-dose-only effect, or effect the other way; inactive = flat fitted curve, though single readings scatter.

What follows are molecules tested on Tov112D (assay: Primary qHTS to identify gynecologic anti-cancer compounds using libraries of approved drugs and bioactive compounds (AID 1345084; note: nearly all actives have a fitted effect of over 55% in size)). Conditions: Gynecologic cancer cell panel viability, ATPlite luminescence, 48 h; series mostly up to 57.5 µM; activity change, negative = cytotoxicity: at the top concentration.
Summary of the method: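 Cytotoxicity screen measuring ATP content by luciferase luminescence. Each compound is applied at five concentrations for 48 h at 37 C with 5% CO2.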
% is set by controls: 0 for no effect and ±100 for the full control effect; potency is the fitted concentration of half-maximal effect.

Compound | activity change, negative = cytotoxicity | Potency
C[C@H](Oc1cc(-c2cnn(C3CCNCC3)c2)cnc1N)c1c(Cl)ccc(F)c1Cl | -2.68% (inactive) | –
C/C=C/C=C/C=C/C(=O)O[C@@H]1C=C(CO)C(O)(C(=O)OC)[C@@]2(C)CCCC(C)(C)C12 (stereo partly drawn) | -9.85% [at 25.3 µM] (inactive) | –
CC(=O)Nc1cccc(Nc2ncnc(N3CCC(OCc4ccc(OC(F)(F)F)cc4)CC3)n2)c1C | -0.896% (inactive) | –
Cn1nc(C(C)(C)C)cc1C(=O)N[C@@H](Cc1cccc(Cl)c1)C(=O)NCC#N | 9.22% (inactive) | –
CC(=O)N1CCN(CCOc2ccc(C3CCN(C4=Nn5c(nnc5C(F)(F)F)CC4)CC3)cc2)CC1 | -29.2% (inactive) | –
CCCOc1ccc(CCc2nc3cc(-c4c(C)noc4C)ccc3n2CCN2CCOCC2)cc1 | -5.26% (inactive) | –
CCC(C)C(=O)O[C@H]1[C@H](O)[C@@]2(COC(C)=O)C(CC1(C)C)C1=CCC3[C@@]4(C)CC[C@H](O[C@@H]5O[C@H](C(=O)O)[C@@H](O)[C@H](O)[C@H]5O)[C@@](C)(CO)C4CC[C@@]3(C)[C@]1(C)C[C@@H]2O (stereo partly drawn) | 6.69% [at 11.6 µM] (inactive) | –
COC1CCN(c2cccc(-c3cc(NC(C)=O)nc(-n4nc(C)cc4C)n3)n2)CC1 | -12% (inactive) | –
O=C(Nc1ccccc1)N1CCN(c2nc(-c3ccccc3)ns2)CC1 | -6.81% (inactive) | –
O=C(NNc1nc2cc(F)ccc2n2cccc12)c1cnccn1 | – | 6.31 µM (active)
COc1cc2c(cc1NS(=O)(=O)c1ccc(Br)cc1C)n(C)c(=O)n2C | -18.7% (inactive) | –
Cn1c(CO)c(-c2ccccc2)c2cc([N+](=O)[O-])ccc21 | -1.57% (inactive) | –
CC(C)(C)Sc1c(CC(C)(C)C(=O)O)n(Cc2ccc(Cl)cc2)c2ccc(OCc3ccc4ccccc4n3)cc12 | 6.94% (inactive) | –
